{
  "source": "PubChem BioAssay AID493014",
  "about": "(National Center for Advancing Translational Sciences (NCATS), 2011)",
  "note": "The whole screen tested about 340,000 compounds, of which about 170 (0.05%) were called active. Where a call stands in place of a potency, no number is given. Inconclusive results (about 26%) are left out. The sample holds actives, similar compounds and a random draw of the others, so the mix is not that of the screen. The call rests on the fitted dose curve; in most records, active means well fitted inhibition curve with a large enough effect in the signal ratio, with a control signal flat (not every such curve was filed as active); inconclusive means small, poorly fitted or top-dose-only effect, or effect the other way, or a change in a side signal; inactive means flat fitted curve, though single readings scatter; the % refers to the signal ratio. Potency means the concentration at half of the fitted maximal effect.",
  "data": [
    {"assay": "qHTS Assay to Find Inhibitors of Chronic Active B-Cell Receptor Signaling", "conditions": "ABC-DLBCL IkBa-CBG/CBR reporter, luminescence ratio, 4 h; series mostly up to 46.1 µM", "text": "NIH Molecular Libraries Probe Production Network [MLPCN] NIH Chemical Genomics Center [NCGC] MLPCN Grant: 1 R03 DA031086-01A1 PI Name: Dr. R. Eric Davis NCGC Assay Overview: Diffuse large B-cell lymphoma (DLBCL) is the most common category of non-Hodgkin lymphoma, with ~20,000 new cases per year in the United States. DLBCL should be regarded as a collection of different neoplasms. Microarray gene expression analysis has defined two principal types of DLBCL, named for their similarity to normal B cell stages or activation states: a germinal center B-cell (GCB) type, and an activated B-cell (ABC) type. In ABC-DLBCL, a constitutive high-level activity of the NF-kappaB family of transcription factors has been observed (1) and NF-kappaB target genes are more highly expressed in ABC primary tumors than in GCB tumors. Functional studies have shown a constitutive high-level activity of the IkappaB (inhibitor of kappa-B) kinase (IKK) complex. […] Further analysis of DLBCL primary tumors for NF-kappaB target gene expression imply that although CARD11 is required for constitutive IKK activity in all ABC-DLBCL lines, mutations in CARD11 may be the root cause of IKK activation only in lines or tumors with such mutations. In other words, CARD11 mutations may explain NF-kappaB activation in only 10% of ABC-DLBCL cases. […] This process has been termed 'chronic active BCR signaling' (CABS). The goal of this screen is to find small-molecule inhibitors of the CABS pathway found in ABC-DLBCL lines using a cell-based assay that measures IkappaBalpa stability, which has already been extensively validated in the OCI-Ly3 line (PubChem AID:445; REF: 4). […] The assay uses green (CBG68) and red (CBR) emitting beetle luciferases [Chroma-GloTM developed by Promega Corp.] where the green luciferase is fused to IkappaBalpha and the red luciferase is present in its native state. Both luciferase genes are stably present in the TMD8 human ABC DLBCL cell line, but their expression is under the control of tetracycline-inducible promoters. Following the addition of doxycycline to induce expression of the luciferases, the green luminescence in control cultures rises only slowly because the CBG fusion partner IkappaBalpha is targeted by IKK activity for rapid degradation. In contrast, green luminescence rises rapidly in the presence of proteasome inhibitors or IKK inhibitors. The rise in red luminescence of CBR is not affected by proteasome or IKK inhibitors, and serves as normalization for cell number and nonspecific effects. Compounds were screened as a concentration-titration series that ranged from 46 uM to 3 nM.\nNCGC Assay Protocol Summary: Cells were seeded in 1536-well plates at 5000 cells/4uL in IMDM medium containing 0.5% FBS, w/o phenol red, 1% penicillin/streptomycin. Then, 23 nL of compounds or DMSO were delivered to each well using a pin tool. One uL 20ng/ml doxycycline was then dispensed into white solid 1536-well plates and the plates were incubated at 37C/5% C02 in a cell incubator for 4 hrs. Then 4 uL luminescent substrate mix (in-house prepared: 150 mM Tris-Cl, pH 7.6, 3 mM MgCl2, 1% Triton X-100, 5 mM DTT, 0.2 mM CoA, 0.15 mM ATP, 5 mM D-luciferin, final concentrations) was added to each well. The plate was incubated at r.t. for 10-15 min. The plates were measured on a ViewLux plate reader for green luminescence (540/20 nm filter) and red luminescence (618/8 nm filter). The green and red luminescent signals were corrected for red and green luminescence filter overlap using previously determined filter calibration constants (determined using the procedure outlined in the Promega Technical Manual; REF 4). The %Activity was determined from the ratio of corrected green/red luminescent values. MG132 were used as control. […] Red luminescent %Activity was normalized to the difference between red luminesence in basal cells (0%Activity) and zero luminescence (-100% Activity). […]", "values": [
      {"smiles": "COc1ccc(-c2sc3ccccc3c2-c2ccc(OCCN3CCOCC3)cc2)cc1", "Potency": "inactive"},
      {"smiles": "C=CC[C@@H](CC(=O)N[C@H](CO)Cc1ccccc1)C(=O)N[C@H](C)COC(=O)[C@@H](CC=C)Cc1ccc(F)cc1", "Potency": "inactive"},
      {"smiles": "CC(C)(C)OC(=O)C[C@@H]1C/C=C\\C[C@@H](CC(=O)N[C@H](CO)Cc2ccccc2)C(=O)NC[C@@H](c2ccccc2)OC1=O", "Potency": "inactive"},
      {"smiles": "O=C(NCCc1ccco1)c1ccc(OCc2cn3ccccc3n2)cc1", "Potency": "inactive"},
      {"smiles": "COc1ccccc1-c1oc2ccccc2c1C#CCCCCO", "Potency": "inactive"},
      {"smiles": "C=CC[C@H](CC(=O)NCCO)C(=O)N[C@@H](COC(=O)[C@@H](CC=C)Cc1ccc(F)cc1)Cc1c[nH]c2ccccc12", "Potency": "inactive"},
      {"smiles": "CCOC(=O)C1CCN(C(=O)CN2C(=O)NC(C)(c3ccc4cc(OC)ccc4c3)C2=O)CC1", "note": "(stereo not drawn)", "Potency": "inactive"},
      {"smiles": "COc1ccc(Cl)cc1NC(=O)CN(C)C(=O)c1cc2ccccc2cc1OC", "Potency": "inactive"},
      {"smiles": "CC(C)(C)OC(=O)C[C@@H]1C/C=C\\C[C@@H](CC(=O)N[C@H](CO)Cc2ccccc2)C(=O)NCCOC1=O", "Potency": "inactive"},
      {"smiles": "Cc1ccc2nc(NC(=O)CSc3nc(=O)n(CCCN(C)C)c4c3CCC4)sc2c1", "Potency": "inactive"},
      {"smiles": "COC(=O)[C@]1(Cc2ccccc2)N[C@H](CN(C)S(=O)(=O)c2ccc(OC(F)(F)F)cc2)[C@@H]2C(=O)N(C)C(=O)[C@@H]21", "Potency": "inactive"},
      {"smiles": "COc1ccc(CNC(=O)/C(C#N)=C/c2cccc(OC)c2OC)cc1", "Potency": "11.2 µM (active)"},
      {"smiles": "CC(C)n1ncc2c(C(=O)Nc3ccc(CC#N)cc3)cc(C3CC3)nc21", "Potency": "inactive"},
      {"smiles": "CCN1C(=O)[C@@H]2[C@@H](c3ccc(-c4cccc(Cl)c4)cc3)N3CCC[C@@]3(C(=O)OC)[C@@H]2C1=O", "Potency": "inactive"},
      {"smiles": "C/C(=N\\NC(=S)NC(C)C)c1ccc(C(C)(C)C)cc1", "Potency": "inactive"},
      {"smiles": "COc1ccc(C)cc1NC(=O)c1cc(-c2ccccc2)nc2c1cnn2C(C)C", "Potency": "inactive"},
      {"smiles": "COc1cc2c(cc1OC)C(c1ccc(C)o1)CC(=O)N2", "note": "(stereo not drawn)", "Potency": "inactive"},
      {"smiles": "COc1cc(C#Cc2ccc3cc(CCCO)oc(=O)c3c2)cc(OC)c1", "Potency": "14.6 µM (active)"},
      {"smiles": "COc1cccc(C2=CC(=O)C[C@H](c3ccc(OC)c(OC)c3)C2)c1", "Potency": "inactive"},
      {"smiles": "Cc1ccc(-n2ncc3c2CC(C)(C)CC3NC(=O)Cc2c(C)noc2C)cc1", "note": "(stereo not drawn)", "Potency": "inactive"},
      {"smiles": "COc1ccc(S(=O)(=O)N2CCOCC2)cc1NC(=O)c1ccc(OCC(C)C)c(OC)c1", "Potency": "inactive"},
      {"smiles": "O=C(CNC(=O)c1ccco1)NNC(=O)c1ccc(Br)cc1", "Potency": "inactive"},
      {"smiles": "CC1CCCCC12NC(=O)N(CC(=O)OCc1c(F)cccc1Cl)C2=O", "note": "(stereo not drawn)", "Potency": "inactive"},
      {"smiles": "COc1ccc(C)cc1NC(=O)CN1c2cccc3cccc(c23)S1(=O)=O", "Potency": "inactive"},
      {"smiles": "Cc1ccc(NS(=O)(=O)c2ccc(C(C)C)cc2)cc1S(=O)(=O)N1CCOCC1", "Potency": "inactive"},
      {"smiles": "COc1ccc(S(=O)(=O)N2CCCCC2)cc1NC(=O)c1cc([N+](=O)[O-])ccc1N1CCOCC1", "Potency": "inactive"},
      {"smiles": "CN1C(=O)[C@H]2[C@@H](/C=C/c3ccccc3)N3C(=O)CN(Cc4ccc(-c5ccccc5)cc4)C(=O)[C@@]3(C)[C@H]2C1=O", "Potency": "inactive"},
      {"smiles": "Cc1nn(Cc2ccccc2)c(C)c1C(=O)N1CCN(CC(=O)Nc2ccccc2Cl)CC1", "Potency": "inactive"},
      {"smiles": "CN(c1ccccc1)S(=O)(=O)c1cc(C(=O)N2CCN(c3ncccn3)CC2)ccc1Cl", "Potency": "inactive"},
      {"smiles": "CCOCc1c(C(=O)N2CCN(Cc3ccc(Br)s3)CC2)oc2ccccc12", "Potency": "inactive"},
      {"smiles": "COc1ccccc1S(=O)(=O)NCc1ccc(C(=O)N(C)Cc2ccc(F)cc2)cc1", "Potency": "inactive"},
      {"smiles": "O=C(c1ccc(N2CCOCC2)c([N+](=O)[O-])c1)N1CCN(c2ccccc2F)CC1", "Potency": "inactive"},
      {"smiles": "O=C(COC(=O)c1c(Cl)cccc1Cl)Nc1cccc(S(=O)(=O)NC2=NCCCCC2)c1", "Potency": "inactive"},
      {"smiles": "CCCCCCSc1ccc([C@@H]2[C@@H]3C(=O)N(CC)C(=O)[C@@H]3[C@]3(C(=O)OC)CCCCN23)cc1OC", "Potency": "inactive"},
      {"smiles": "O=C(NCCC1CCCCN1S(=O)(=O)c1ccc(Cl)cc1)C(=O)NCc1ccco1", "note": "(stereo not drawn)", "Potency": "inactive"},
      {"smiles": "CC(C)CC1NC(=O)c2cc(Cl)ccc2-n2c1nc1ccccc1c2=O", "note": "(stereo not drawn)", "Potency": "inactive"},
      {"smiles": "O=C(O[C@@H]1[C@H](Cc2ccccc2)NS(=O)(=O)[C@H]2C[C@@H]3C=C[C@]12O3)c1ccccc1Br", "Potency": "inactive"},
      {"smiles": "O=S(=O)(NC1CCN(S(=O)(=O)c2ccc3c(c2)OCCO3)CC1)c1c(F)cccc1F", "Potency": "inactive"},
      {"smiles": "CN(C)C(=O)COC(=O)c1cccc(S(=O)(=O)N2CC3(C)CC2CC(C)(C)C3)c1", "note": "(stereo not drawn)", "Potency": "inactive"},
      {"smiles": "O=C1C=CN2CCCC2CC1", "note": "(stereo not drawn)", "Potency": "inactive"},
      {"smiles": "CC(=O)c1c(C)[nH]c(C(=O)COC(=O)c2cccs2)c1C", "Potency": "inactive"},
      {"smiles": "CCN(CC)c1ccc(S(=O)(=O)N2CCCCC2)cc1NC(=O)C1=COCCO1", "Potency": "inactive"},
      {"smiles": "Cc1ccc(CNC(=O)Cn2cnc3c(NCc4ccccc4)ncnc32)o1", "Potency": "inactive"}
    ]}
  ]
}
